# Compounds with a hit are over-represented: about 1.3% of the library has one in this group of screens.
# TRPV1 ag – human TRPV1 agonism. Q8NER1. TRPV1-expressing cells, Fluo-8 calcium influx, agonist mode. activation, % at 8.33 µM. 320,000 compounds, 0.19% hits. AID 540275; in the data active means activation above about 80%; inconclusive means between about 30% and that limit
#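 TRPV1-expressing cells were cultured overnight at 35.5C and loaded with Fluo-8 calcium dye for 40 to 90 min at room temperature. After a 10 s baseline, compound was added and calcium influx was read kinetically for 3 min (ex 480/em 520 nm).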
# KCNH2 3.1 inh – KCNH2 3.1 (human) potassium channel inhibition | U2OS KCNH2 3.1, thallium flux FluxOr; hits give low values | activity change, % (tested at about 1.8 µM) | 340,000 compounds, 0.95% hits | AID 720553;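 active means maximum activity change below -70%; inconclusive means maximum activity change from -70% to -50%; inactive means maximum activity change above -50%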;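 further: thallium influx rate constant from kinetic fluorescence after stimulation buffer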
#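 Normalized rate constant (relative to positive and negative DMSO controls) derived from a 2 min kinetic fluorescence read after stimulation; U2OS cells expressing the 3.1 isoform via virus at 1.77 x 10^8 /mL.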
# KCNH2 WT inh – blocks the wildtype human KCNH2 potassium channel; U2OS, BacMam KCNH2, thallium flux FluxOr; hits give low values; AID 720551; Q12809; 340,000 compounds, 0.37% hits; activity change, % at 1.84 µM;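 active means maximum activity change below -70%; inconclusive means maximum activity change between -70% and -50%; inactive means maximum activity change above -50%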
#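 U2OS cells transduced with wild-type KCNH2 virus are loaded with FluxOr dye for 45 min, and thallium flux is measured in kinetic reads before and after stimulation buffer. Rate constants are normalized to DMSO controls.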
# TRPV1 PAM – enhances activation of the human vanilloid receptor TRPV1; TRPV1-expressing cells, Fluo-8 calcium influx, capsaicin EC20 potentiation; potentiation, % at 8.33 µM; 320,000 compounds, 0.02% hits; AID 540277; in the data active means potentiation above about 80%; inconclusive means between about 30% and that limit
#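 Cells expressing TRPV1 were dye-loaded with Fluo-8 and read kinetically: 10 s baseline, 3 min after compound (agonist portion), then 2 min after EC20 capsaicin (allosteric enhancer portion). Calcium-bound dye fluorescence at 480/520 nm.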
# Numbers stand for hits; 0 = inactive; ? = inconclusive; - = no result given.
SMILES,TRPV1 ag,KCNH2 3.1 inh,KCNH2 WT inh,TRPV1 PAM
COc1cc(OC)cc(C(=O)Nc2ccc(Nc3ccccc3)cc2)c1,0,-86,0,0
CC1(C)COC(c2ccc3c(c2)OCO3)OC1,-,0,0,-
Cc1cccn2cc(COc3cccc([N+](=O)[O-])c3)nc12,0,0,0,0
CC(=O)c1cccc(N2C(=NC(=O)C3CCCCC3)SC3CS(=O)(=O)CC32)c1 (stereo unspecified),0,0,0,0
CC1CCCCC12NC(=O)N(CC(=O)N1CCN(S(=O)(=O)/C=C/c3ccccc3)CC1)C2=O (stereo unspecified),0,0,0,0
O=C(CNC(=O)c1ccncc1)N/N=C/c1ccc(Br)cc1,0,-108.9,0,0
CCCn1cnc2cc(NCc3cccc(OC)c3)ccc21,0,-74,0,0
Cc1ccc(NC(=O)c2ccc3c(c2)OCCO3)cc1C,85,0,0,0
CCCCC(=O)Nc1nc2c(s1)COc1ccccc1-2,121,0,0,0
CN(C)S(=O)(=O)c1ccc(-c2cn3ccccc3n2)cc1,0,0,0,0
CCCCNc1ccc2c3c(cccc13)C(=O)N(CCCC)C2=O,92.2,0,0,0
c1ccc(C[C@H]2CN=C(Nc3ccccc3)N2CCCC2CCCC2)cc1,0,-95.7,-93.1,0
COCCOCC(=O)Nc1ccc(S(=O)(=O)Nc2cc(C)nc(C)n2)cc1,0,0,-107.7,0
CC(Cc1ccccc1)N1CCCC1=O (stereo unspecified),-,-,0,-
Cc1cc(=O)n(C(C)(C)C)c(=O)n1Cc1ccccc1,0,0,-,0
Nc1ccc(CSc2ccc(Cl)cc2)c(Cl)c1,-,-101.6,0,-
CCCc1ccc(OCC(O)CN2CCN(c3ccccn3)CC2)cc1 (stereo unspecified),0,-77,0,?
COc1cc(NS(=O)(=O)c2cc(NC(C)=O)ccc2OC)c(OC)cc1NC(=O)c1ccccc1,-,0,0,-
CC(C)Sc1nc2ccccc2[nH]1,0,-110.2,0,0
CCSc1ccc2c(c1)N(CCCN1CCN(C)CC1)c1ccccc1S2,0,-73,0,0
COc1cccc(CC(=O)Nc2nc(-c3ccc(F)c(F)c3)cs2)c1,?,-94,0,0
O=C(CSc1nnc(NC(=O)c2c(F)cccc2Cl)s1)Nc1ccccc1F,0,-,0,0
Nc1nc(Nc2ccccc2)nc(NCc2ccco2)c1[N+](=O)[O-],0,0,0,0
O=C(COC(=O)c1cc(Br)ccc1O)NNC(=O)c1cccs1,0,0,0,0
CCN(Cc1ccccc1)C(=O)c1cc2c(OC)c(OC)c(OC)cc2[nH]1,?,0,0,0
SMILES,TRPV1 ag,KCNH2 3.1 inh,KCNH2 WT inh,TRPV1 PAM
CCOc1ccc2c(c1)sc(N)[n+]2Cc1cc(C)cc2cccnc12,0,-88,0,0
O=C(O)c1ccccc1NN=Cc1ccccc1,-,-77,0,-
CC(C)(C)c1ccc(NC(=O)c2ccsc2)cc1,83,0,0,0
CCCN1CCC(N2CCN(c3ccc([N+](=O)[O-])cc3)CC2)CC1,0,-78.7,0,0
CCOc1ccc(C2=Nn3c(nnc3-c3ccccc3)SC2)cc1Cl,0,-203,0,0
CN(CCC1CCOCC1)C(=O)C1CCC(=O)N(CCc2ccccc2)C1 (stereo unspecified),0,0,0,0
O=C(Nc1ccc(F)cc1)C(=O)c1c(O)[nH]c2ccc([N+](=O)[O-])cc12,0,-82.4,0,0
c1ccc2oc(-c3ccc(Nc4nc(N5CCOCC5)nc(N5CCOCC5)n4)cc3)nc2c1,-,0,0,-
Cc1ccc(C)c(NCC(=O)NNC(=S)Nc2ccccc2)c1,0,0,-75,0
COc1ccccc1/C=C/C(=O)Nc1cccc(C(C)=O)c1,?,0,0,0
CC1(C)CC(Nc2ccc(C(F)(F)F)cc2[N+](=O)[O-])CC(C)(C)N1,0,0,0,0
CNC(=O)CSc1nnc(-c2ccco2)n1-c1ccc(C)cc1,0,0,0,0
CC(Oc1coc(CN2CCN(C(=O)c3ccco3)CC2)cc1=O)c1ccccc1 (stereo unspecified),0,0,0,0
Cc1c(C(=O)N2CCN(CCc3ccccc3)CC2)oc2ccccc12,0,0,0,0
COc1ccc(NC(=O)c2ccc3ncsc3c2)cc1,92,0,0,0
O=C(CN1CCN(S(=O)(=O)c2ccc(Br)cc2)CC1)N/N=C/c1ccc(Br)s1,0,-76,0,0
CN(C(=O)COC(=O)c1c[nH]c2ccccc12)c1ccccc1,-,0,0,-
Cc1ccc(C)c(S(=O)(=O)N2CCN(C(=O)Cc3c(F)cccc3Cl)CC2)c1,0,-78,0,0
COc1ccc(-c2nnc(SCC(=O)NC(=O)NCc3ccccc3)o2)cc1,0,-117.8,0,0
COCc1c(C(=O)OCC(=O)NCCN2C(=O)CSC2=O)oc2ccccc12,0,0,-120,0
O=C(Nc1ccc(Br)cn1)c1cccc(C(=O)Nc2ccc(Br)cn2)c1,0,-77,0,0
CN1C(=CC=C2C=C(I)C(=O)C(I)=C2)C(C)(C)c2ccccc21,0,0,0,0
CC12CCC(=O)N1C(C(=O)Nc1cc(Cl)ccc1N1CCCC1)CS2 (stereo unspecified),0,0,0,0
COc1ccc(CCN(C)C2CCCN(S(C)(=O)=O)C2)cc1OC (stereo unspecified),0,0,0,0
CC1=C(O)C(=O)C(c2c(C)cc(C)c(Br)c2C)=C(O)C1=O,-,0,0,-
SMILES,TRPV1 ag,KCNH2 3.1 inh,KCNH2 WT inh,TRPV1 PAM
N#C/C(=C\c1cn(-c2ccccc2)nc1-c1cc2ccccc2o1)c1nc2ccccc2[nH]1,0,0,0,0
CCOc1cc2nc(-c3ccc(OC)c(OC)c3)nc(NCCCN3CCOCC3)c2cc1OC,0,0,-92.9,0
Cc1ccc(C(=O)COC(=O)CNC(=O)CNC(=O)c2ccc(C)cc2)cc1,0,-85,0,0
CC(C)(C)c1ccc(S(=O)(=O)N2C=CC(C(F)(F)F)=NCC2)cc1,0,0,0,0
O=C(N/N=C/C=C\c1ccccc1)c1cnccn1,0,0,0,0
O=S(=O)(c1cc(Cl)ccc1Cl)N1CCN(c2ccccn2)CC1,0,0,0,0
C=CCN1N=C(/C=C/c2ccc(C)cc2)CCC1=O,0,-108.4,0,0
CC(C)(C)OC(=O)N[C@@H](C(=O)OC(C)(C)C)c1ccccc1,?,-86,0,0
O=C(NC1CCCCC1)C(c1ccccc1F)N(C(=O)c1csnn1)C1CCCC1 (stereo unspecified),0,0,0,0
COc1ccc(/C=N/Nc2nc(Nc3ccccc3)nc(N3CCCC3)n2)cc1,0,0,0,0
CCN(Cc1ccc2c(c1)OCCO2)C(=O)CN1C(=O)NC2(CCc3ccccc32)C1=O (stereo unspecified),0,0,0,0
CCCCCCCN1C(Nc2ccccc2)=NC[C@@H]1Cc1ccccc1,0,-108.9,0,0
O=c1[nH]c(CN2CCCCC2)ccc1O,-,0,0,-
CC(=O)c1ccc(OCC(O)CN2CCN(Cc3ccccc3)CC2)cc1 (stereo unspecified),-,0,0,-
CCOC(=O)c1ccc(NC(=O)CSc2nnc(-c3cccs3)n2CC)cc1,0,-93,0,0
O=C(COC(=O)c1oc2ccccc2c1COc1ccccc1)NCCN1C(=O)CSC1=O,0,0,0,0
